In PubChem BioAssay (EPA / NIEHS):
Where “and” joins values, the source holds several entries; their conditions need not be identical. Equal values may be shown once. Inconclusive results are not listed. Some structures have more than one record in an assay (separate samples or runs), and their calls can disagree. Calls of active or inactive are those of the source. How the source made its calls, unless noted: active means hit-call score of the fitted dose curve at least 0.9, where 1 is the maximum; inconclusive means response in the unintended direction; inactive means score below 0.9.

What was measured:
[1] = test system: Sodium/Iodide Symporter (NIS), SLC5A5 (gene 6528); assay: CPHEA_Stoker_NIS_Inhibition_RAIU: CPHEA's Radioactive Iodide Uptake (RAIU) Assay for Sodium/Iodide Symporter (NIS) Inhibition, Stoker and Laws Labs (AID 2283841)
Outline: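 hNIS-HEK293T-EPA cells incubated 2 h at room temperature with compound (0.001–100 uM, 0.5% DMSO) and 329 pM final 125I in HBSS/10 mM HEPES, pH 7.4. Intracellular 125I counted; normalised to DMSO maximal uptake, triplicate, three biological replicates.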

[2] = CPHEA_Stoker_NIS_Cytotoxicity: Cytotoxicity Assessment for CPHEA's Radioactive Iodide Uptake (RAIU) Assay for Sodium/Iodide Symporter (NIS) Inhibition, Stoker and Laws Labs (AID 2283897);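 on AC50: active means loss of ATP signal versus DMSO meaning cytotoxicity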
Outline: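 hNIS-HEK293T-EPA cells, human NIS expressed in HEK293T, treated 2 h with chemicals (0.001–100 uM, 0.5% final DMSO). ATP content read by CellTiter-Glo luminescence; loss of signal analysed relative to DMSO.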

[3] = biological target: frog Thyroid hormone Receptor alpha (TRa), thra-a (gene 397942) (UniProt P15204); assay: ATG_frTRa_XSP2: Attagene TRANS-FACTORIAL Multi-Species (XSP2) HepG2 Assay for frog Thyroid hormone Receptor alpha (TRa) (AID 2283839);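 on AC50: AC50 reflects induction of frog TRa-driven reporter mRNA above DMSO baseline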
Outline: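 Read-out: fluorescent reporter-transcript fragments resolved by capillary electrophoresis after RT-PCR and HpaI cut. Human HepG2 liver cells carry a transfected frog TRα-Gal4 chimera driving a UAS reporter; 24 h exposure, DMSO baseline, positive-direction fit.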

[4] = biological target: human Thyroid hormone Receptor beta (TRb), THRB (gene 7068) (UniProt P10828); assay: ATG_hTRb_XSP2: Attagene TRANS-FACTORIAL Multi-Species (XSP2) HepG2 Assay for human Thyroid hormone Receptor beta (TRb) (AID 2283840);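 further: actives raise reporter mRNA so potency reflects agonist-like gain of signal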
Outline: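 Read-out: reporter mRNA induction (RT-PCR, 6-FAM labeling, capillary electrophoresis), gain-of-signal relative to DMSO baseline. Transiently transfected HepG2 TRANS multiplex (NR-Gal4 chimeras, GAL4-UAS reporters), 24 h chemical exposure; medium contained 3 nM 6-alpha-fluorotestosterone plus 1.5 nM norgestrel.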

PGR (gene 5241) [5] = biological target: PGR (gene 5241) (UniProt P06401); assay: TOX21_PR_BLA_Followup_Agonist_ratio: Tox21 HEK293 Progesterone Receptor (PR) Agonism Beta-lactamase Follow-Up Assay, Ratio (AID 2283933)
Outline: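 HEK293T PR-UAS-bla, 2% CS-FBS; 6 hr preincubation, cpd/DMSO pinned, 16 hr 37C/5% CO2; LiveBLAzer B/G 2 hr RT; FRET ch2/ch1 ratio, agonist direction vs DMSO. Viability by CellTiter-Glo in same wells.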

PGR (gene 5241) [6] = biological target: PGR (gene 5241) (UniProt P06401); assay: TOX21_PR_BLA_Followup_Antagonist_ratio: Tox21 HEK293 Progesterone Receptor (PR) Antagonism Beta-lactamase Follow-Up Assay, Ratio (AID 2283934)
Outline: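 HEK293T PR-UAS-bla, 2% CS-FBS; 6 hr plating, then cpd + R5020 (1 nM final), 16 hr 37C/5% CO2. B/G FRET substrate 2 h RT. Ratio ch2/ch1 vs DMSO; CellTiter-Glo viability multiplexed, autofluorescence checked.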

[7] = TOX21_PR_BLA_Followup_Agonist_viability: Viability Assessment in the Tox21 HEK293 Progesterone Receptor (PR) Agonism Beta-lactamase Follow-Up Assay (AID 2283935);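 further: cells exposed to compound for 16 hr at 37 °C; signal loss means lower viability so actives are cytotoxic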
Outline: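 HEK293T PR-UAS-bla, 3,000 cells/well, 2% CS-FBS; 6 hr pre-incubation; cpd in DMSO, 16 hr 37C; LiveBLAzer 2 hr RT, then CellTiter-Glo 30 min RT, luminescence. Decrease = lost viability.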

[8] = TOX21_PR_BLA_Followup_Antagonist_viability: Viability Assessment in the Tox21 HEK293 Progesterone Receptor (PR) Antagonism Beta-lactamase Follow-Up Assay (AID 2283936);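 further: hits lower the luminescence signal meaning cytotoxicity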
Outline: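 PR-UAS-bla HEK293T cells (3,000/well, 2% charcoal-stripped FBS) given compound plus R5020 agonist, 16 h at 37C. CellTiter-Glo added after bla read, 30 min at room temperature; luminescence loss indicates cytotoxicity.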

PGR (gene 5241) [9] = biological target: PGR (gene 5241) (UniProt P06401); assay: TOX21_PR_LUC_Followup_Agonist: Tox21 HEK293 Progesterone Receptor (PR) Agonism Luciferase Follow-Up Assay (AID 2283937; active means hit-call score of the fitted dose curve at least 0.9, where 1 is the maximum; inactive means score below 0.9)
Outline: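 Cells: HEK293-PR-A-luc, 3,000/well, 10% charcoal-stripped FBS assay medium. Compound added after 5 h; 16 h, 37C, 0% CO2. ONE-Glo luciferase, luminescence. Positive fit vs DMSO.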

frog Thyroid hormone Receptor alpha (TRa), thra-a (gene 397942), sequence (P15204 whole entry, looked up, the tested form may be a part): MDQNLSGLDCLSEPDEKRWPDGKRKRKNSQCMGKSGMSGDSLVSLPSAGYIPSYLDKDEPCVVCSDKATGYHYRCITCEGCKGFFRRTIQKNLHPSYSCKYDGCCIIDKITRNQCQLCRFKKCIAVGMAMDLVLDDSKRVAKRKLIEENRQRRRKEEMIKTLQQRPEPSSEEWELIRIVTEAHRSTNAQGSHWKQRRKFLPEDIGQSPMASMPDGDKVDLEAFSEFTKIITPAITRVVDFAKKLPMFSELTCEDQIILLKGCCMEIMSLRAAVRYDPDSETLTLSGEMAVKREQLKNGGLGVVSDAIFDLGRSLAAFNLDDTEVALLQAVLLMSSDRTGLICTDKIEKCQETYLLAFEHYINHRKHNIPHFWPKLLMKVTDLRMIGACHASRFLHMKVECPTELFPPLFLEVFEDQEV
PGR (gene 5241), sequence (P06401 whole entry, looked up): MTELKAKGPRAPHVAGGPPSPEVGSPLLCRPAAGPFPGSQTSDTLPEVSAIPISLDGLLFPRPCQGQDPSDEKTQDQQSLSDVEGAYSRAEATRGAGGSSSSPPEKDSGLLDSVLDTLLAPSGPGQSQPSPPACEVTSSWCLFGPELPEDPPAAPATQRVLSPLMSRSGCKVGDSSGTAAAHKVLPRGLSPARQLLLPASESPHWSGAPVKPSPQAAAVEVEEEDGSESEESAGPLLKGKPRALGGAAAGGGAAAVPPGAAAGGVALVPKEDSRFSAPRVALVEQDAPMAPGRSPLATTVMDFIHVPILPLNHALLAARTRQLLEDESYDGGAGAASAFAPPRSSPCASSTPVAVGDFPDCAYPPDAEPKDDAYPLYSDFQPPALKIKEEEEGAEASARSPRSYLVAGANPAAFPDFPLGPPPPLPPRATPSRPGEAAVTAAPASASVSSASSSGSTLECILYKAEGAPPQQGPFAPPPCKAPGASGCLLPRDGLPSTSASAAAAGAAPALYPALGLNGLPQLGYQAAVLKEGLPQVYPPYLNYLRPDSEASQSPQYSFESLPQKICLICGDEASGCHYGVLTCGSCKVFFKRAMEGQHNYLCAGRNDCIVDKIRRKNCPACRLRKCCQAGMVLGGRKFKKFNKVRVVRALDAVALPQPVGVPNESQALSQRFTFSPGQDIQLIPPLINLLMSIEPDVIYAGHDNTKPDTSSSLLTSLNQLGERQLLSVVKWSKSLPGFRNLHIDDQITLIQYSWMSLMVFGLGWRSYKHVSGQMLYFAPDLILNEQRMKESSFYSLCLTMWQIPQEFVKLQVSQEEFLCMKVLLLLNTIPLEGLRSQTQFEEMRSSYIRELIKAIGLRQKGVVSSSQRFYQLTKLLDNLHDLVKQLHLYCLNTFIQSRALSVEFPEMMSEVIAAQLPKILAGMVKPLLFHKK
human Thyroid hormone Receptor beta (TRb), THRB (gene 7068), sequence (P10828 whole entry, looked up, the tested form may be a part): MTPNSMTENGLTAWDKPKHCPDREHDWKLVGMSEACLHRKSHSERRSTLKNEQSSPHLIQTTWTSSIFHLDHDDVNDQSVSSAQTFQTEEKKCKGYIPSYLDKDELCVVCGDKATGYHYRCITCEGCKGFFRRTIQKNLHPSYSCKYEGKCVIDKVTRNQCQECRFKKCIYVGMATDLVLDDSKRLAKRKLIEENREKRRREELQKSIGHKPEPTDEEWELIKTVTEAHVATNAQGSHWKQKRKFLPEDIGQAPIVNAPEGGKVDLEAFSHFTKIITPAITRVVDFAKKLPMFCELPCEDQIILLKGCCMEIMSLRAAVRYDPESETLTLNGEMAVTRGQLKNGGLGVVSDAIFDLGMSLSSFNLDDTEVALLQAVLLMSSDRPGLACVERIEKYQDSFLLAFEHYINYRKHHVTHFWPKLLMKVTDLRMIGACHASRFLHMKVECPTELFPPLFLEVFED

O=C(OCCOCCOC(=O)c1ccccc1)c1ccccc1
outcome [1]: inactive | outcome [2]: inactive

O=C1OC2(c3ccccc31)c1cc(Br)c(O)c(Br)c1Oc1c2cc(Br)c(O)c1Br
AC50 [1]: 14.1 µM (active) | outcome [2]: inactive

CCC(=C(c1ccc(O)cc1)c1ccc(OCCN(C)C)cc1)c1ccccc1
outcome [3]: inactive | outcome [4]: inactive | outcome [1]: inactive | outcome [2]: inactive

NC(=O)N1C(=O)C(C(=O)c2cc(Cl)cs2)c2cc(F)c(Cl)cc21 (configuration not stated)
outcome [1]: inactive | outcome [2]: inactive

CC#C[C@]1(O)CC[C@H]2[C@@H]3CCC4=CC(=O)CCC4=C3[C@@H](c3ccc(N(C)C)cc3)C[C@@]21C
outcome [2]: inactive

CCCCCCCCCCCCCC[N+](C)(C)C
AC50 [1]: 19.2 µM (active) | outcome [2]: inactive

CCCCCCCCCCCCN1CCCC1=O
outcome [1]: inactive | outcome [2]: inactive

CC1=C(/C=C/C(C)=C/C=C/C(C)=C/C(=O)O)C(C)(C)CCC1
outcome [1]: inactive | outcome [2]: inactive

FC(F)(I)C(F)(F)C(F)(F)C(F)(F)C(F)(F)C(F)(F)I
AC50 [1]: 5.79 µM (active)

ClC1=C(Cl)C(Cl)(Cl)C(Cl)=C1Cl
AC50 [1]: 19.1 µM (active) | outcome [2]: inactive

OCCC(F)(F)C(F)(F)C(F)(F)C(F)(F)C(F)(F)C(F)(F)F
outcome [1]: inactive

CC(=O)NC1(c2cccc(F)c2)CCN(CC[C@@]2(c3ccc(Cl)c(Cl)c3)CN(c3ccccc3)C(=O)CO2)CC1
outcome [1]: inactive | outcome [2]: inactive

O=c1c(-c2ccc(O)cc2)coc2cc(O)ccc12
outcome [3]: inactive | outcome [4]: inactive

O=C(O)Cc1cc(I)c(Oc2cc(I)c(O)c(I)c2)c(I)c1
AC50 [3]: 86.6 nM (active) and 15.1 nM (active) | AC50 [4]: 38.4 nM (active) and 12.3 nM (active) | outcome [1]: inactive | outcome [2]: inactive

CCCCCCCCCCCCc1ccccc1S(=O)(=O)O
outcome [1]: inactive | outcome [2]: inactive

c1ccc2c(c1)ccc1ccccc12
outcome [3]: inactive | outcome [4]: inactive | outcome [2]: inactive

Oc1cc2ccccc2c2ccccc12
AC50 [3]: 33.4 µM (active) | outcome [3]: inactive | AC50 [4]: 16.3 µM (active) | outcome [1]: inactive | outcome [2]: inactive

CC(C)(C)c1ccc(O)c(C(C)(C)C)c1
AC50 [1]: 50 µM (active) | AC50 [2]: 9.92 µM (active)

c1ccc2cc3c(ccc4ccccc43)cc2c1
AC50 [1]: 50 µM (active) | outcome [2]: inactive | outcome (PGR (gene 5241) [5]): inactive | AC50 (PGR (gene 5241) [6]): 21.8 µM (active) | outcome [7]: inactive | outcome [8]: inactive | outcome (PGR (gene 5241) [9]): inactive

CC[C@H](c1ccc(O)cc1)[C@@H](CC)c1ccc(O)cc1
outcome [3]: inactive | outcome [4]: inactive | AC50 [1]: 50 µM (active) | AC50 [2]: 9.92 µM (active) | outcome (PGR (gene 5241) [5]): inactive | AC50 (PGR (gene 5241) [6]): 9.17 µM (active) | outcome [7]: inactive | outcome [8]: inactive | outcome (PGR (gene 5241) [9]): inactive
